Laboratory results as given in PubChem BioAssay (NCATS).
Results filed as inconclusive are left out. A call without a number means that no potency is given here. Unmarked numbers belong to inactive results. The source made the active and inactive calls. Calls follow the shape of the dose curve; as a rule, active = well fitted curve in the direction sought with a large enough effect; inconclusive = small, poorly fitted or top-dose-only effect, or another doubt; inactive = no such curve, though single readings can be large; an effect the other way counts as inactive or inconclusive.

Legend:
HEK293 = assay: Cytotoxic Profiling of Annotated Libraries Using Quantitative High-Throughput Screening (AID 1296008); conditions: Five cell lines viability, CellTiter-Glo ATP luminescence, 48-72 h; max response: hits give low values; also: nearly all actives have a fitted effect of over 60% in size; also: potency is read from the fitted curve at half-maximal effect
In short: (§1)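 Cytotoxicity was measured as CellTiter-Glo ATP luminescence, read after 10 min at room temperature. Compound treatment of the cells lasted 48 or 72 hr at 37 degrees Celsius in a qHTS format.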

HaCat = assay: as above; conditions: Five cell lines viability, CellTiter-Glo ATP luminescence, 48-72 h; max response: hits give low values
In short: as §1

KB-3-1 = assay: as above; conditions: Five cell lines viability, CellTiter-Glo ATP luminescence, 48-72 h; max response: hits give low values
In short: as §1

NIH3T3 = assay: as above; conditions: Five cell lines viability, CellTiter-Glo ATP luminescence, 48-72 h; max response: hits give low values
In short: as §1

C33A = assay: Primary qHTS to identify gynecologic anti-cancer compounds using libraries of approved drugs and bioactive compounds (AID 1345084); conditions: Gynecologic cancer cell panel viability, ATPlite luminescence, 48 h; series mostly up to 57.5 µM; also: nearly all actives have a fitted effect of over 55% in size
In short: (§2)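 Measured: luminescence after ATPlite addition (15 min, RT). Exposure: 48 h, 37 C, 5% CO2.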

CAOV3 = assay: as above; conditions: Gynecologic cancer cell panel viability, ATPlite luminescence, 48 h; series mostly up to 57.5 µM
In short: as §2

CASKI = assay: as above; conditions: Gynecologic cancer cell panel viability, ATPlite luminescence, 48 h; series mostly up to 57.5 µM
In short: as §2

Es-2 = assay: as above; conditions: Gynecologic cancer cell panel viability, ATPlite luminescence, 48 h; series mostly up to 57.5 µM
In short: as §2

HeLa = assay: as above; conditions: Gynecologic cancer cell panel viability, ATPlite luminescence, 48 h; series mostly up to 57.5 µM
In short: as §2

Hek293T = assay: as above; conditions: Gynecologic cancer cell panel viability, ATPlite luminescence, 48 h, control line for the selectivity index; series mostly up to 57.5 µM
In short: as §2

JEG-3 = assay: as above; conditions: Gynecologic cancer cell panel viability, ATPlite luminescence, 48 h; series mostly up to 57.5 µM
In short: as §2

Compound: C[C@H](O)[C@H](O)/C=C/c1cccc(O)c1CO
- max response (HEK293): -4.7%
- max response (HaCat): -3.13%
- max response (KB-3-1): 8.41%
- max response (NIH3T3): -3.03%
- Potency (C33A): inactive
- Potency (CAOV3): inactive
- Potency (CASKI): inactive
- Potency (Es-2): inactive
- Potency (HeLa): inactive
- Potency (Hek293T): inactive
- Potency (JEG-3): inactive

Compound: CC1C(OC(=O)c2ccccc2)C(O)C2C(C(=O)O)=COC(OC3OC(CO)C(O)C(O)C3O)C12 (centres undefined)
- max response (HEK293): -0.0764%
- max response (HaCat): -2.92%
- outcome (KB-3-1): inactive
- max response (NIH3T3): 4.34%
- Potency (C33A): inactive
- Potency (CAOV3): inactive
- Potency (CASKI): inactive
- Potency (Es-2): inactive
- Potency (HeLa): inactive
- Potency (Hek293T): inactive
- Potency (JEG-3): inactive

Compound: CC(C)=CCC[C@](C)(O[C@@H]1O[C@H](CO)[C@@H](O)[C@H](O)[C@H]1O)[C@H]1CC[C@]2(C)[C@@H]1[C@H](O)CC1[C@@]3(C)CC[C@H](O)C(C)(C)C3[C@@H](O[C@@H]3O[C@H](CO)[C@@H](O)[C@H](O)[C@H]3O)C[C@]12C (some centres undefined)
- max response (HEK293): -3.92%
- max response (HaCat): 4.06%
- max response (KB-3-1): 9.79%
- max response (NIH3T3): -17.5%
- Potency (C33A): inactive
- Potency (CAOV3): inactive
- Potency (CASKI): inactive
- Potency (Es-2): inactive
- Potency (HeLa): inactive
- Potency (Hek293T): inactive
- Potency (JEG-3): inactive

Compound: CC(=O)OC1CC2(C)C3=CCC4(C)C5C(O)C(O)C(C(C)C)C5(C)CCC4(C)C3CCC2C(C)(C)C1OC1OC(CO)C(O)C(O)C1O (centres undefined)
- max response (HEK293): -1.39%
- max response (HaCat): -3%
- max response (KB-3-1): 2.57%
- max response (NIH3T3): 4.87%
- Potency (C33A): inactive
- Potency (CAOV3): inactive
- Potency (CASKI): inactive
- Potency (Es-2): inactive
- Potency (HeLa): inactive
- Potency (Hek293T): inactive
- Potency (JEG-3): inactive

Compound: CC(C)C(C#N)O[C@@H]1O[C@H](CO[C@@H]2O[C@@H](C)[C@H](O)[C@@H](O)[C@H]2O)[C@@H](O)[C@H](O)[C@H]1O (some centres undefined)
- max response (HEK293): 0.693%
- max response (HaCat): -12%
- max response (KB-3-1): -1.19%
- max response (NIH3T3): -15%
- Potency (C33A): inactive
- Potency (CAOV3): inactive
- Potency (CASKI): inactive
- Potency (Es-2): inactive
- Potency (HeLa): inactive
- Potency (Hek293T): inactive
- Potency (JEG-3): inactive

Compound: CC(=O)N[C@@H](CCCCN)C(=O)N(C)[C@@H](CC(C)C)C(=O)N[C@H](C(=O)N(C)[C@@H](Cc1ccccc1)C(=O)N[C@H](Cc1ccccc1)C(N)=O)C(C)C
- max response (HEK293): -3.34%
- max response (HaCat): -11.8%
- outcome (KB-3-1): inactive
- max response (NIH3T3): -4.99%
- activity change, negative = cytotoxicity (C33A): 18.7% [at 6.55 µM]
- activity change, negative = cytotoxicity (CAOV3): 6.22% [at 6.55 µM]
- activity change, negative = cytotoxicity (CASKI): 2.04% [at 6.55 µM]
- activity change, negative = cytotoxicity (Es-2): -0.643% [at 6.55 µM]
- activity change, negative = cytotoxicity (HeLa): 16.5% [at 6.55 µM]
- activity change, negative = cytotoxicity (Hek293T): 8.12% [at 6.55 µM]
- activity change, negative = cytotoxicity (JEG-3): -0.179% [at 6.55 µM]

Compound: CC1(C(=O)O)CCCC2(C)C3=CCC4CC3(CCC12)CC4CO (centres undefined)
- max response (HEK293): -3.78%
- max response (HaCat): 2.08%
- max response (KB-3-1): 2.22%
- max response (NIH3T3): -1.37%
- Potency (C33A): inactive
- Potency (CAOV3): inactive
- Potency (CASKI): inactive
- Potency (Es-2): inactive
- Potency (HeLa): inactive
- Potency (Hek293T): inactive
- Potency (JEG-3): inactive

Compound: CC(C)CN(C[C@@H](O)[C@H](Cc1ccccc1)NC(=O)O[C@@H]1CO[C@H]2OCC[C@H]21)S(=O)(=O)c1ccc(N)cc1
- max response (HEK293): -6.82%
- max response (HaCat): -6.53%
- max response (KB-3-1): -3.21%
- max response (NIH3T3): -1.09%
- Potency (C33A): inactive
- Potency (CAOV3): inactive
- Potency (CASKI): inactive
- Potency (Es-2): inactive
- Potency (HeLa): inactive
- Potency (Hek293T): inactive
- Potency (JEG-3): inactive

Compound: CC(=O)O[C@@H]1[C@@H](CO)O[C@@](CO)(O[C@H]2O[C@H](COC(=O)/C=C/c3ccccc3)[C@@H](O)[C@H](O)[C@H]2O)[C@H]1O
- max response (HEK293): 0.799%
- max response (HaCat): -9.37%
- outcome (KB-3-1): inactive
- max response (NIH3T3): 1.35%
- Potency (C33A): inactive
- Potency (CAOV3): inactive
- Potency (CASKI): inactive
- Potency (Es-2): inactive
- Potency (HeLa): inactive
- Potency (Hek293T): inactive
- Potency (JEG-3): inactive

Compound: C[C@H]1CC[C@@H]2N(C1)C[C@@H]1[C@H]([C@@H](O)[C@H](O)[C@]3(O)[C@H]1C[C@@]14OC5(O)[C@@H](C[C@@H](O)[C@@H]31)[C@]4(C)CC[C@@H]5O)[C@]2(C)O
- max response (HEK293): -8.96%
- max response (HaCat): -17.6%
- outcome (KB-3-1): inactive
- max response (NIH3T3): 0.156%
- Potency (C33A): inactive
- Potency (CAOV3): inactive
- Potency (CASKI): inactive
- Potency (Es-2): inactive
- Potency (HeLa): inactive
- Potency (Hek293T): inactive
- Potency (JEG-3): inactive

Compound: C/C=C/c1cc(OC)c2c(c1)[C@@H](C)[C@@H](c1ccc(O)c(OC)c1)O2
- max response (HEK293): -109%
- max response (HaCat): -83.1%
- max response (KB-3-1): -24.2%
- max response (NIH3T3): -61.9%
- Potency (C33A): inactive
- Potency (CAOV3): inactive
- Potency (CASKI): inactive
- Potency (Es-2): inactive
- Potency (HeLa): inactive
- Potency (Hek293T): inactive
- Potency (JEG-3): inactive

Compound: Cc1[nH]c2ccccc2c1C1=C(NCCc2ccc(F)cc2)C(=O)N(C)C1=O
- max response (HEK293): -22.2%
- Potency (HaCat): 8.2 µM (active)
- max response (KB-3-1): -15.2%
- Potency (NIH3T3): 14.6 µM (active)
- Potency (C33A): inactive
- Potency (CAOV3): inactive
- Potency (CASKI): inactive
- Potency (Es-2): inactive
- Potency (HeLa): inactive
- Potency (Hek293T): inactive
- Potency (JEG-3): inactive

Compound: C=C1CC[C@@H]2[C@@](C)(CO[C@@H]3O[C@H](CO)C(O)[C@H](O)C3O)[C@H](O)CC[C@@]2(C)[C@@H]1CC/C(C)=C/CO (some centres undefined)
- max response (HEK293): 1.32%
- max response (HaCat): -3.82%
- outcome (KB-3-1): inactive
- max response (NIH3T3): -10.1%
- activity change, negative = cytotoxicity (C33A): -18.4% [at 11.6 µM]
- activity change, negative = cytotoxicity (CAOV3): 1.16% [at 11.6 µM]
- activity change, negative = cytotoxicity (CASKI): -5.44% [at 11.6 µM]
- activity change, negative = cytotoxicity (Es-2): 9.56% [at 11.6 µM]
- activity change, negative = cytotoxicity (HeLa): -3.99% [at 11.6 µM]
- activity change, negative = cytotoxicity (Hek293T): 2% [at 11.6 µM]
- activity change, negative = cytotoxicity (JEG-3): 2.39% [at 11.6 µM]

Compound: C[C@@H]1O[C@@H](O[C@@H]2[C@@H](O[C@@H]3O[C@@H](C)[C@H](O[C@@H]4OC[C@H](O)[C@H](O[C@@H]5OC[C@@H](O)[C@H](O)[C@H]5O)[C@H]4O)[C@@H](O[C@@H]4OC[C@](O)(CO)[C@H]4O)[C@H]3O)[C@H](OC(=O)[C@]34CCC(C)(C)C[C@H]3C3=CCC5[C@@]6(C)C[C@H](O)[C@H](O[C@@H]7O[C@H](CO[C@@H]8OC[C@H](O)[C@H](O)[C@H]8O)[C@@H](O)[C@H](O)[C@H]7O)C(C)(C)C6CC[C@@]5(C)[C@]3(C)C[C@H]4O)OC[C@H]2O)[C@H](O)[C@H](O)[C@H]1O (some centres undefined)
- max response (HEK293): 0.0429%
- max response (HaCat): 0.757%
- max response (KB-3-1): 9.59%
- max response (NIH3T3): 0.953%
- activity change, negative = cytotoxicity (C33A): -0.354% [at 6.55 µM]
- activity change, negative = cytotoxicity (CAOV3): 6.96% [at 6.55 µM]
- activity change, negative = cytotoxicity (CASKI): -5.17% [at 6.55 µM]
- activity change, negative = cytotoxicity (Es-2): 0.628% [at 6.55 µM]
- activity change, negative = cytotoxicity (HeLa): 4.56% [at 6.55 µM]
- activity change, negative = cytotoxicity (Hek293T): -4.92% [at 6.55 µM]
- activity change, negative = cytotoxicity (JEG-3): -6.81% [at 6.55 µM]
